Measured values reported in PubChem BioAssay (NCATS).
Inconclusive results are not listed. Activity calls are given as the source filed them. Calls follow the shape of the dose curve; as a rule, active = well fitted inhibition curve with a large enough effect; inconclusive = small, poorly fitted or top-dose-only effect; inactive = flat fitted curve, though single readings scatter.

Each compound was assayed on CP238 (assay: qHTS profiling for inhibitors of Plasmodium falciparum proliferation (AID 504749; also: nearly all actives have a fitted effect of over 60% in size;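 as to activity, negative = inhibition: 0% = DMSO vehicle and full inhibition = artemisinin control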)). Details: P. falciparum in erythrocytes, SYBR Green DNA, 72 h; series mostly up to 28.7 µM; activity, negative = inhibition: at the top concentration.
Procedure, shortened: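 SYBR Green fluorescence of parasite DNA, read after lysis and overnight dark incubation, measured growth over 72 h in erythrocyte culture at 0.3% parasitemia and 2.5% hematocrit. Data normalised to DMSO and 0.29 uM artemisinin, with plate-drift correction.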
Potency is read from the fitted curve at half-maximal effect.

Row | SMILES | activity, negative = inhibition | Potency
1 | Cc1ncc([N+](=O)[O-])n1CC(C)O (stereo not drawn) | 7.29% (inactive) | –
2 | C[C@]12CCC(=O)C=C1CC[C@@H]1[C@H]2[C@@H](O)C[C@@]2(C)[C@H]1CC[C@]2(O)C(=O)CO | 3.63% (inactive) | –
3 | Oc1ccc(OCc2ccccc2)cc1 | -0.405% [at 12.8 µM] (inactive) | –
4 | CCCc1cc(=O)[nH]c(=S)[nH]1 | 8.29% (inactive) | –
5 | O=C(O)c1cc(=O)c2c(OCC(O)COc3cccc4oc(C(=O)O)cc(=O)c34)cccc2o1 | 6.65% (inactive) | –
6 | CC1(C)CCC(C)(C)c2cc(NC(=O)c3ccc(C(=O)O)cc3)ccc21 | 0.689% (inactive) | –
7 | CN(C)C(=O)COC(=O)Cc1ccc(OC(=O)c2ccc(N=C(N)N)cc2)cc1 | -14% (inactive) | –
8 | C=C(c1ccc(C(=O)O)cc1)c1cc2c(cc1C)C(C)(C)CCC2(C)C | 7.28% (inactive) | –
9 | CS(=O)(=O)OCCCCOS(C)(=O)=O | 1.95% (inactive) | –
10 | O=C(O)c1cccc(-c2noc(-c3ccccc3F)n2)c1 | -0.809% (inactive) | –
11 | O=C(CS(=O)Cc1ccco1)NCC=CCOc1cc(CN2CCCCC2)ccn1 (stereo not drawn) | 2.35% (inactive) | –
12 | CC(C)(S)[C@@H](N)C(=O)O | 7.23% (inactive) | –
13 | Cc1c(OCC(F)(F)F)ccnc1CS(=O)c1nc2ccccc2[nH]1 (stereo not drawn) | 0.352% (inactive) | –
14 | O=P(O)(O)C(O)(Cn1ccnc1)P(=O)(O)O | 1.37% (inactive) | –
15 | O=C(O)CCNC(=O)c1ccc(N=Nc2ccc(O)c(C(=O)O)c2)cc1 | 1.99% (inactive) | –
16 | CC(S)C(=O)NCC(=O)O (stereo not drawn) | 3.43% (inactive) | –
17 | CCC(C)(Oc1ccc(C2(c3ccc(OC(C)(CC)C(=O)O)cc3)CCCCC2)cc1)C(=O)O (stereo not drawn) | -0.933% (inactive) | –
18 | CC1(C)NC(=O)N(c2ccc([N+](=O)[O-])c(C(F)(F)F)c2)C1=O | 5.75% (inactive) | –
19 | CNC[C@H](O)c1ccc(O)c(O)c1 | 13.9% (inactive) | –
20 | C[C@H](Cn1cnc2c(N)ncnc21)OCP(=O)(O)O | 0.531% (inactive) | –
21 | CCCCN(CCCC)CCC(O)c1cc2c(Cl)cc(Cl)cc2c2cc(C(F)(F)F)ccc12 (stereo not drawn) | – | 7.9 nM (active)
22 | Cc1cc(=O)c2c(O)c3c(O)cc(=O)c4c3c3c(cc(O)c1c23)C(C)(C)C=4O | – | 1000 nM (active)
23 | Cc1cc2cc3c(C)cc(=O)oc3c(C)c2o1 | 12.7% [at 12.8 µM] (inactive) | –
24 | Nc1cccc2c1CN(C1CCC(=O)NC1=O)C2=O (stereo not drawn) | 3.2% (inactive) | –
25 | Nc1ccn([C@@H]2O[C@H](CO)[C@@H](O)C2O)c(=O)n1 (stereo partly drawn) | 2.51% (inactive) | –
26 | COc1cc2c(cc1OC)C1CC(=O)C(CC(C)C)CN1CC2 (stereo not drawn) | 3.27% (inactive) | –
27 | Nc1nc(Cl)nc2c1ncn2[C@H]1C[C@H](O)[C@@H](CO)O1 | 4.36% (inactive) | –
28 | CCOC(=O)c1c(C)n(C)c2ccc(O)cc12 | 5.09% (inactive) | –
